Legend:
Experiment in all cases: log2 ratio of Biotin-Ahx-Ub-VS probe labelling (fragment/DMSO); higher = less target engagement (more negative = stronger competition), active = hit call of the paper (q ≤ 0.05, log2 ratio ≤ -1)
Settings in all cases: compound concentration: 200 uM; treatment time: 3 h
[1] = biological target: USP34 (UniProt Q70CQ2)
In short: (§1)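 Average log2 ratios of fragment over vehicle were obtained by unpaired t-test from global-median-normalised Spectronaut label-free quantities. Proteins with ≥2 unique peptides were included. HEK293T lysate (495 µg per sample) was treated in triplicate with fragment at 200 µM or vehicle for 3 h, then with Biotin-Ahx-Ub-VS at 0.5 µM final for 1 h, and labelled DUBs were NeutrAvidin-enriched and run by diaPASEF LC-MS/MS.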

[2] = biological target: T1, USP36 (UniProt Q9P275)
T1 sequence (whole entry): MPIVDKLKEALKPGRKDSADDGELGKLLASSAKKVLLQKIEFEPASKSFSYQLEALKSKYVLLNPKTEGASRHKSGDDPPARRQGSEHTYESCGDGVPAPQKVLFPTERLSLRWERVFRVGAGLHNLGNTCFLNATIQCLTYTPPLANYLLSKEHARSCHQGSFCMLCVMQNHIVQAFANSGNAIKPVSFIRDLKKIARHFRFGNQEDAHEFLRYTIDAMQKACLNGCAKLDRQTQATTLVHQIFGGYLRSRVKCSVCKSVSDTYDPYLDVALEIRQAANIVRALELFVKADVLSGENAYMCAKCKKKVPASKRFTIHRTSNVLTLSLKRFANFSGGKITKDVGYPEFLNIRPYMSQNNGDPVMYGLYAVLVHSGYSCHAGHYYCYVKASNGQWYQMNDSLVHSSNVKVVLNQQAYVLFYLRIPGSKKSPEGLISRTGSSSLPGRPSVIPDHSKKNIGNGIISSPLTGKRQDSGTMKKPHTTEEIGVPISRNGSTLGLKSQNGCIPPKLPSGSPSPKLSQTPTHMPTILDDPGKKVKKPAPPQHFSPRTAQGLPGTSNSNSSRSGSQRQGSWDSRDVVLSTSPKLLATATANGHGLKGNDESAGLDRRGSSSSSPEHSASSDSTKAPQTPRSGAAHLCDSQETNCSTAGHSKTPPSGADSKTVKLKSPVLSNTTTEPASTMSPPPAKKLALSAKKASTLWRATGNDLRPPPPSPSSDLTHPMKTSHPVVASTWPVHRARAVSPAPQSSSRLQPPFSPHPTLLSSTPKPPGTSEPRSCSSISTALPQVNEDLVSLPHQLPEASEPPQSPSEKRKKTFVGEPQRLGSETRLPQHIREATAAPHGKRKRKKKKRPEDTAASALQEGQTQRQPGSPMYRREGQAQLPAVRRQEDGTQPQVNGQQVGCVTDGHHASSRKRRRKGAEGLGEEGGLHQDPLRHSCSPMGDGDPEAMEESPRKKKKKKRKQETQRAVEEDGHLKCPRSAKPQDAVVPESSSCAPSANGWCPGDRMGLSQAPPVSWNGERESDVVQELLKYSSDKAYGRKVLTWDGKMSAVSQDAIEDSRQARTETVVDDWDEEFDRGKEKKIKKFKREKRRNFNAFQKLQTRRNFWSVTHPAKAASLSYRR
In short: as §1

[3] = biological target: T2, USP38 (UniProt Q8NB14)
T2 sequence (whole entry): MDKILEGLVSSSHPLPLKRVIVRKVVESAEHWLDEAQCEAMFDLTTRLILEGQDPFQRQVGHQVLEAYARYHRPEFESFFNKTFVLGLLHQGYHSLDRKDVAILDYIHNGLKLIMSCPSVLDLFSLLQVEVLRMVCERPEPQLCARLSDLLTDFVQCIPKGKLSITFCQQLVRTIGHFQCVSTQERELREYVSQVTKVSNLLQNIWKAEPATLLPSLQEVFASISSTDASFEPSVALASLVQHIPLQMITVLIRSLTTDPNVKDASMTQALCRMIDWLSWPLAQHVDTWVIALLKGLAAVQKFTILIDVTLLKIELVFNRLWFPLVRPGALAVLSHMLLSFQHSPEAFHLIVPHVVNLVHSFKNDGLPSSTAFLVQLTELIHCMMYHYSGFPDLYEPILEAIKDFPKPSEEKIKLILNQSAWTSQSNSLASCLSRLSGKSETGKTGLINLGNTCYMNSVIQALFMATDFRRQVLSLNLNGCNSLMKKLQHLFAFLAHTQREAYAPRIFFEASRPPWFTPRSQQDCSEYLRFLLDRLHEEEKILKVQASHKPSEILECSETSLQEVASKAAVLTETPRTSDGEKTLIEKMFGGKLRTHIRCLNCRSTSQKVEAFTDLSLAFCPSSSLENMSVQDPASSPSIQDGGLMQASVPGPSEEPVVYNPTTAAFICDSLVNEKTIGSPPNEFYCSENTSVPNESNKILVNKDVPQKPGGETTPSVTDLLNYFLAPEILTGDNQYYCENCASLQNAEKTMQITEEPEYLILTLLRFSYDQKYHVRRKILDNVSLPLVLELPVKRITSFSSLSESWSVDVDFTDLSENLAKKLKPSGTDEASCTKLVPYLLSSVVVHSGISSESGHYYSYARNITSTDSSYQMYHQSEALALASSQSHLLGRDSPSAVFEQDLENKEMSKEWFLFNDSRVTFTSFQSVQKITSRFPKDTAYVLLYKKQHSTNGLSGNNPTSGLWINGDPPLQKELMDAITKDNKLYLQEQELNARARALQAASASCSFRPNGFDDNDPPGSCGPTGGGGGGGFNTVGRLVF
In short: as §1

[4] = biological target: T3, USP39 (UniProt Q53GS9)
T3 sequence (whole entry): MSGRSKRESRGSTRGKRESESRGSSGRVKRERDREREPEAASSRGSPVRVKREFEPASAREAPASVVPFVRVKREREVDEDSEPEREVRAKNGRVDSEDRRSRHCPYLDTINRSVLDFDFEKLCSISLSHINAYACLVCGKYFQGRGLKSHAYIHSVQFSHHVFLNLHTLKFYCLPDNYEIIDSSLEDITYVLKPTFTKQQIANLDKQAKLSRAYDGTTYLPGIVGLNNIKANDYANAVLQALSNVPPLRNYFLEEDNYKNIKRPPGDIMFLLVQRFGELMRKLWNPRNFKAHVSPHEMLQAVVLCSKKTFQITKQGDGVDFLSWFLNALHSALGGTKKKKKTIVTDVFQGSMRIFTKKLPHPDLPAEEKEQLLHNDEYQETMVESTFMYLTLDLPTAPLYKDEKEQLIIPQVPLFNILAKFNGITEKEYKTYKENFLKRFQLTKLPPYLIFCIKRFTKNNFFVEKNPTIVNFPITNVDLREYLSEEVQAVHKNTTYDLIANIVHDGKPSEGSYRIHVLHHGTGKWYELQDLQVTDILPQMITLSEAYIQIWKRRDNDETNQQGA
In short: as §1

[5] = biological target: T4, USP4 (UniProt Q13107)
T4 sequence (whole entry): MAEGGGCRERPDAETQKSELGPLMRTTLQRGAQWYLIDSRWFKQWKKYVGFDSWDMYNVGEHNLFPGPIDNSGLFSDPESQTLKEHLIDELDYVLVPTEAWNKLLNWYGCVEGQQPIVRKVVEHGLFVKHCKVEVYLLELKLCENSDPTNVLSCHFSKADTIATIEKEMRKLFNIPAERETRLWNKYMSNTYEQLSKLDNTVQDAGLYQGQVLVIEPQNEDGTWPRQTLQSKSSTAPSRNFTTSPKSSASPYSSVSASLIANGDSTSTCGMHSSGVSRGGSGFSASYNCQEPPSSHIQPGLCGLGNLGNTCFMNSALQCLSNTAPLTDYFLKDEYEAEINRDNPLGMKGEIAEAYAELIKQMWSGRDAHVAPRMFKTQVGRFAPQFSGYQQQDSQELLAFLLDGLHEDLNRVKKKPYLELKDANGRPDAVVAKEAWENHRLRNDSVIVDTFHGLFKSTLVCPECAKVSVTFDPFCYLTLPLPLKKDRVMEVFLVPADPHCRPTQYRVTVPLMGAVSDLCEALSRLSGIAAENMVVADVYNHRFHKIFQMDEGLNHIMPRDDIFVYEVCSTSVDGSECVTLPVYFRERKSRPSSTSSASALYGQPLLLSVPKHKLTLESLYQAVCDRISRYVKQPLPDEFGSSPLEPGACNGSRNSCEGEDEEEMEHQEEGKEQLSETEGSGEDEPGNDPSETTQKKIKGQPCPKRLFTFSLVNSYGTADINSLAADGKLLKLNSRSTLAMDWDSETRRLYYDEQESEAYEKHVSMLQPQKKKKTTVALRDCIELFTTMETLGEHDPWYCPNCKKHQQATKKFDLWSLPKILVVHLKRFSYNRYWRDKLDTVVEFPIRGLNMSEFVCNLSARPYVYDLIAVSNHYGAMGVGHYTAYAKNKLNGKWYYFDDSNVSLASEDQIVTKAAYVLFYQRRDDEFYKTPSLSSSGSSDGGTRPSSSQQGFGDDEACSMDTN
In short: as §1

Measured: log2 ratio of Biotin-Ahx-Ub-VS probe labelling

Sequence of USP34 (Q70CQ2 whole entry, the tested form may be a part): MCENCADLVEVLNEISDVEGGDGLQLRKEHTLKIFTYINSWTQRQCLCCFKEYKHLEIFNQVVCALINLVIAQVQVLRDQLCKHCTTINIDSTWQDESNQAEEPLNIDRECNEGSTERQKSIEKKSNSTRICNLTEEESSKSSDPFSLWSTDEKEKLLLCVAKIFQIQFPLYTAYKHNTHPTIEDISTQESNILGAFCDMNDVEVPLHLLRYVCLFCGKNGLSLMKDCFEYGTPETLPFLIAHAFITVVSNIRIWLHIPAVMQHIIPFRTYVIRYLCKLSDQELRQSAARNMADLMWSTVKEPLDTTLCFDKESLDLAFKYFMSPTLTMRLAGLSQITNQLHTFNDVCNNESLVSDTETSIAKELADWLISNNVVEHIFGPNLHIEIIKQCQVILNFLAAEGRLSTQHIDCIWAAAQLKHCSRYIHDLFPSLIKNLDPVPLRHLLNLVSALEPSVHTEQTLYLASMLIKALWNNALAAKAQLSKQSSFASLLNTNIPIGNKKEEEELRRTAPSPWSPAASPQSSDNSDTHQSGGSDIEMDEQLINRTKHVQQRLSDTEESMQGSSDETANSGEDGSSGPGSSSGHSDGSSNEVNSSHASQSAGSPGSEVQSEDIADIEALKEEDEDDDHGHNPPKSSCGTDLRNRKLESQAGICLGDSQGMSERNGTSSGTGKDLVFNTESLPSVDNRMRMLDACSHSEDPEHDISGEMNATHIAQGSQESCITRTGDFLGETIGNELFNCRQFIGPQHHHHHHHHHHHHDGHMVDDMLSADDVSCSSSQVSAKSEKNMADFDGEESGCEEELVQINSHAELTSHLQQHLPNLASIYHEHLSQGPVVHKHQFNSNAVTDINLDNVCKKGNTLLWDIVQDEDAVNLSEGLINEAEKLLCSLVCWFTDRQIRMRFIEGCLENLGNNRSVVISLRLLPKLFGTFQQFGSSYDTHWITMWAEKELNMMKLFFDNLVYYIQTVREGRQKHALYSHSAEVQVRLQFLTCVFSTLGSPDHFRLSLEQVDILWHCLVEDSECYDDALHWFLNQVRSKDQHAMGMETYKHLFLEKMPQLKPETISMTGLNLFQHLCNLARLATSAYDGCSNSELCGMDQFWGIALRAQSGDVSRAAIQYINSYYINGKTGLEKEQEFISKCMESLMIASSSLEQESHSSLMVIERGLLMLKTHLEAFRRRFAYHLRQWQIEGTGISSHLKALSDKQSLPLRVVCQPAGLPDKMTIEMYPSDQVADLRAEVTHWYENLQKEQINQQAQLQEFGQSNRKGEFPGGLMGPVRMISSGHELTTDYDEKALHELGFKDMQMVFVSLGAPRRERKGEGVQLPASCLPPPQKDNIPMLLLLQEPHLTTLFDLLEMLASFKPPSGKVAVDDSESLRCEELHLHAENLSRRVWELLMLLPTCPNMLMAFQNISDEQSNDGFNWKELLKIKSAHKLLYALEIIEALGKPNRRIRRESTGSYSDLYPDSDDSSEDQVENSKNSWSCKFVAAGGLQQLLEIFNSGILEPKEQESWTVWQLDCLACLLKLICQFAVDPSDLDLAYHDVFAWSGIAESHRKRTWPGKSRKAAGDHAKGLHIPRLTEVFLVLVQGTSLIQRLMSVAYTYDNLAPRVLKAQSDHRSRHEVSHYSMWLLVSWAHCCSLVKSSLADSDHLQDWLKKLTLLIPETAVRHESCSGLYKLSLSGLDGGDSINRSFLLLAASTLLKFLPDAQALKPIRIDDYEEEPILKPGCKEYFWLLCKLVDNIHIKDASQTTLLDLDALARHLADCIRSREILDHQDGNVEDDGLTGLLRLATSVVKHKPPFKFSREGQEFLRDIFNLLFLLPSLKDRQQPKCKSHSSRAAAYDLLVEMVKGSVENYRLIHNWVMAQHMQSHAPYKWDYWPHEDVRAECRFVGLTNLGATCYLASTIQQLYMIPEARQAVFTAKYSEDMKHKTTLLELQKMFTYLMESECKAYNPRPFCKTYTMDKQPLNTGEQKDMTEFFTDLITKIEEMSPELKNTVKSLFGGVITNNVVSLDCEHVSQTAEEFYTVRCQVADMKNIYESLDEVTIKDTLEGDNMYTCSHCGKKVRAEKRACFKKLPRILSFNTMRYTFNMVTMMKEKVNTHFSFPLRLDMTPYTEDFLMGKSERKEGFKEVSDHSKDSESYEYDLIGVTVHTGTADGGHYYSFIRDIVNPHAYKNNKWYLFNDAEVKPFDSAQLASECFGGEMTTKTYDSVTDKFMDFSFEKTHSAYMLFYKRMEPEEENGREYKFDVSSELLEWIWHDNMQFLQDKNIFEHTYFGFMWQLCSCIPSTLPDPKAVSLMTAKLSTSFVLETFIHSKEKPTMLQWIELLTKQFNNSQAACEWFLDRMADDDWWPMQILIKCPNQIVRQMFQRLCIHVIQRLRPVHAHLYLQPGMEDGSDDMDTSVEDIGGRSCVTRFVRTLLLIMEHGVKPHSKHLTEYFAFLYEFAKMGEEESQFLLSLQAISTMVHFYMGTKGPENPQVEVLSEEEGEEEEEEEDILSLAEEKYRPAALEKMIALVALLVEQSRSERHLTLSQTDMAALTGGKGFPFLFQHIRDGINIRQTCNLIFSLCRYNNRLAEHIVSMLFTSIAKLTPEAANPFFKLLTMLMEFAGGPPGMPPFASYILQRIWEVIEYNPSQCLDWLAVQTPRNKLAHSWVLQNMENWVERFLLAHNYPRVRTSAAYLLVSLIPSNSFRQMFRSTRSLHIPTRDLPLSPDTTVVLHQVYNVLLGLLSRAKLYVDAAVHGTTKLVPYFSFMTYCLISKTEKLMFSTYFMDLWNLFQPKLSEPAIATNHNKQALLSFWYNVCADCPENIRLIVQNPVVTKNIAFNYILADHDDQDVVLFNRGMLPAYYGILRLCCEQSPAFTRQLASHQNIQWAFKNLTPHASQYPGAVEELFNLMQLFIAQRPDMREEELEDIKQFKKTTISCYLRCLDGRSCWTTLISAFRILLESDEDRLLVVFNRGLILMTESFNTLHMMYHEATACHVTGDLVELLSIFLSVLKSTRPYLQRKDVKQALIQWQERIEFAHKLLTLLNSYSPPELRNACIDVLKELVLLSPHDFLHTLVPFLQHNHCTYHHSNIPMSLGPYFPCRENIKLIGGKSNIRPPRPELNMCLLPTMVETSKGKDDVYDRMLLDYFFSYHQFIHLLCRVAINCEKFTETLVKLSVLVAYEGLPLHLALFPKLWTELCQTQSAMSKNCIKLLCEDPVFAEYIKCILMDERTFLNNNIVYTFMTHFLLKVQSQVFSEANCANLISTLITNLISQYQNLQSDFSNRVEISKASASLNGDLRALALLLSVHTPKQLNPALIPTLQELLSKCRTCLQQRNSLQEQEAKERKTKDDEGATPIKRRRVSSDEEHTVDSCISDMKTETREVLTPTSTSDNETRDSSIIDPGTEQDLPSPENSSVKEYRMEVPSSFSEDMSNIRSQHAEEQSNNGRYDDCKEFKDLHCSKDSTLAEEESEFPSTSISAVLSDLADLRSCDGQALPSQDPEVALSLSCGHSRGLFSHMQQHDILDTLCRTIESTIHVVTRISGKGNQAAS

Cl.Cn1c(CNC(=O)CCl)nc2cccnc21
inactive: [1] -0.174 | [2] -0.125 | [3] 0.0315 | [4] 0.234 | [5] -0.102
